Results as given in PubChem BioAssay AID1159580 (chemical genetic matrix, 2015).
Among all 5,500 compounds or so, about 2,000 (36%) were called active. Inconclusive results (about 18%) are left out. No stated cut-off is given here; in the data, active means normalized growth mostly below about 0.91 (no sharp cut-off); inconclusive means no clear call, values can overlap the other calls; inactive means mostly above about 0.92. The list shows a part of the results.

Assay: chemical genetic growth profiling, strain panel (AID 1159580);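 further: tested at 20 µM; growth read once vehicle control cultures reached saturation at 30 °C; 1 = growth at the plate median or of vehicle wells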
Conditions: growth OD

Measured: normalized growth

CC1C[C@H]2CC(=O)[C@H]3CCCN4CCC[C@H]2[C@]34C1 (stereo partly specified)
inactive: S. cerevisiae deletion strains, locus YAL021C, strain ccr4, stronger effect = lower value 1.01 | S. cerevisiae deletion strains, locus YAL026C, strain drs2, stronger effect = lower value 1.01 | S. cerevisiae deletion strains, locus YAL030W, strain snc1, stronger effect = lower value 1 | S. cerevisiae deletion strains, locus YBL061C, strain skt5, stronger effect = lower value 1.01 | S. cerevisiae deletion strains, locus YBR009C, strain hhf1, stronger effect = lower value 1 | S. cerevisiae deletion strains, locus YBR021W, strain FUR4, stronger effect = lower value 0.996 | S. cerevisiae deletion strains, locus YBR023C, strain chs3, stronger effect = lower value 1.02 | S. cerevisiae deletion strains, locus YBR171W, strain sec66, stronger effect = lower value 0.996 | S. cerevisiae deletion strains, locus YBR229C, strain ROT2, stronger effect = lower value 1 | S. cerevisiae deletion strains, locus YBR231C, strain swc5, stronger effect = lower value 0.993 | S. cerevisiae deletion strains, locus YBR279W, strain paf1, stronger effect = lower value 1.02 | S. cerevisiae deletion strains, locus YCL011C, strain gbp2, stronger effect = lower value 1.02 | S. cerevisiae deletion strains, locus YCL016C, strain dcc1, stronger effect = lower value 1.02 | S. cerevisiae deletion strains, locus YCL029C, strain bik1, stronger effect = lower value 1.02 | S. cerevisiae deletion strains, locus YCL061C, strain MRC1, stronger effect = lower value 1.01 | S. cerevisiae deletion strains, locus YCL069W, strain vba3, stronger effect = lower value 1.01 | S. cerevisiae deletion strains, locus YCR088W, strain abp1, stronger effect = lower value 1.01 | S. cerevisiae deletion strains, locus YDL005C, strain med2, stronger effect = lower value 1.01 | S. cerevisiae deletion strains, locus YDL035C, strain GPR1, stronger effect = lower value 1.03 | S. cerevisiae deletion strains, locus YDL040C, strain nat1, stronger effect = lower value 1.01 | S. cerevisiae deletion strains, locus YDL074C, strain BRE1, stronger effect = lower value 1.03 | S. cerevisiae deletion strains, locus YDL101C, strain DUN1, stronger effect = lower value 1.02 | S. cerevisiae deletion strains, locus YDL134C, strain PPH21, stronger effect = lower value 1.01 | S. cerevisiae deletion strains, locus YDL185W, strain tfp1, stronger effect = lower value 1.02 | S. cerevisiae deletion strains, locus YDL192W, strain arf1, stronger effect = lower value 1.02 | S. cerevisiae deletion strains, locus YDR001C, strain nth1, stronger effect = lower value 1.01 | S. cerevisiae deletion strains, locus YDR069C, strain doa4, stronger effect = lower value 1.02 | S. cerevisiae deletion strains, locus YDR101C, strain arx1, stronger effect = lower value 1.03 | S. cerevisiae deletion strains, locus YDR137W, strain rgp1, stronger effect = lower value 1.03 | S. cerevisiae deletion strains, locus YDR150W, strain NUM1, stronger effect = lower value 1 | S. cerevisiae deletion strains, locus YDR159W, strain sac3, stronger effect = lower value 1 | S. cerevisiae deletion strains, locus YDR162C, strain NBP2, stronger effect = lower value 1.03 | S. cerevisiae deletion strains, locus YDR195W, strain ref2 0.993 | S. cerevisiae deletion strains, locus YDR297W, strain sur2, stronger effect = lower value 1 | S. cerevisiae deletion strains, locus YDR318W, strain mcm21, stronger effect = lower value 1.02 | S. cerevisiae deletion strains, locus YDR334W, strain swr1, stronger effect = lower value 1 | S. cerevisiae deletion strains, locus YDR335W, strain msn5, stronger effect = lower value 1.01 | S. cerevisiae deletion strains, locus YDR388W, stronger effect = lower value 1.01 | S. cerevisiae deletion strains, locus YDR392W, strain spt3, stronger effect = lower value 0.954 | S. cerevisiae deletion strains, locus YDR502C, strain sam2, stronger effect = lower value 1.01 | S. cerevisiae deletion strains, locus YEL003W, strain gim4, stronger effect = lower value 1.01 | S. cerevisiae deletion strains, locus YEL037C, strain rad23, stronger effect = lower value 1.01 | S. cerevisiae deletion strains, locus YEL061C, strain CIN8 (second series), stronger effect = lower value 1.01 | S. cerevisiae deletion strains, locus YEL061C, strain CIN8, stronger effect = lower value 1.01 | S. cerevisiae deletion strains, locus YER015W, strain faa2, stronger effect = lower value 1.02 | S. cerevisiae deletion strains, locus YER016W, strain bim1, stronger effect = lower value 1.01 | S. cerevisiae deletion strains, locus YER110C, stronger effect = lower value 1.02 | S. cerevisiae deletion strains, locus YER111C, strain swi4, stronger effect = lower value 1 | S. cerevisiae deletion strains, locus YER155C, strain BEM2 (second series), stronger effect = lower value 1.04 | S. cerevisiae deletion strains, locus YER155C, strain BEM2, stronger effect = lower value 0.989 | S. cerevisiae deletion strains, locus YER167W, strain BCK2, stronger effect = lower value 1.01 | S. cerevisiae deletion strains, locus YFR010W, strain ubp6, stronger effect = lower value 1.01 | S. cerevisiae deletion strains, locus YGL078C, strain dbp3, stronger effect = lower value 1.01 | S. cerevisiae deletion strains, locus YGL086W, strain mad1, stronger effect = lower value 1.02 | S. cerevisiae deletion strains, locus YGL167C, strain pmr1, stronger effect = lower value 1.01 | S. cerevisiae deletion strains, locus YGL173C, strain kem1, stronger effect = lower value 1.01 | S. cerevisiae deletion strains, locus YGL227W, strain vid30, stronger effect = lower value 1.01 | S. cerevisiae deletion strains, locus YGL240W, strain doc1, stronger effect = lower value 0.996 | S. cerevisiae deletion strains, locus YGL248W, strain PDE1, stronger effect = lower value 1.01 | S. cerevisiae deletion strains, locus YGL253W, strain hxk2, stronger effect = lower value 1 | S. cerevisiae deletion strains, locus YGR135W, strain pre9, stronger effect = lower value 1.01 | S. cerevisiae deletion strains, locus YGR252W, strain gcn5, stronger effect = lower value 0.999 | S. cerevisiae deletion strains, locus YHR013C, strain ard1, stronger effect = lower value 1.02 | S. cerevisiae deletion strains, locus YHR027C, strain rpn1, stronger effect = lower value 1 | S. cerevisiae deletion strains, locus YHR030C, strain SLT2, stronger effect = lower value 1 | S. cerevisiae deletion strains, locus YHR079C, strain IRE1 (second series), stronger effect = lower value 1.01 | S. cerevisiae deletion strains, locus YHR094C, strain hxt1, stronger effect = lower value 1.02 | S. cerevisiae deletion strains, locus YHR129C, strain ARP1, stronger effect = lower value 1.01 | S. cerevisiae deletion strains, locus YHR142W, strain chs7, stronger effect = lower value 1.02 | S. cerevisiae deletion strains, locus YHR200W, strain rpn10, stronger effect = lower value 1.02 | S. cerevisiae deletion strains, locus YIL066C, strain RNR3, stronger effect = lower value 1.01 | S. cerevisiae deletion strains, locus YIL073C, strain SPO22, stronger effect = lower value 1.06 | S. cerevisiae deletion strains, locus YIL125W, strain kgd1, stronger effect = lower value 1.02 | S. cerevisiae deletion strains, locus YIR030C, strain dcg1, stronger effect = lower value 1.02 | S. cerevisiae deletion strains, locus YJL092W, strain hpr5, stronger effect = lower value 1.01 | S. cerevisiae deletion strains, locus YJL095W, strain BCK1 (second series), stronger effect = lower value 1.01 | S. cerevisiae deletion strains, locus YJL095W, strain BCK1, stronger effect = lower value 1.04 | S. cerevisiae deletion strains, locus YJL115W, strain asf1, stronger effect = lower value 1.01 | S. cerevisiae deletion strains, locus YJL129C, strain trk1, stronger effect = lower value 1.02 | S. cerevisiae deletion strains, locus YJL134W, strain LCB3, stronger effect = lower value 0.994 | S. cerevisiae deletion strains, locus YJL154C, strain vps35, stronger effect = lower value 1.02 | S. cerevisiae deletion strains, locus YJL164C, strain tpk1, stronger effect = lower value 1.01 | S. cerevisiae deletion strains, locus YJL166W, strain qcr8, stronger effect = lower value 1.01 | S. cerevisiae deletion strains, locus YJL168C, strain set2, stronger effect = lower value 1.01 | S. cerevisiae deletion strains, locus YJL187C, strain SWE1 (second series), stronger effect = lower value 1.03 | S. cerevisiae deletion strains, locus YJL187C, strain SWE1, stronger effect = lower value 1 | S. cerevisiae deletion strains, locus YJR043C, strain POL32, stronger effect = lower value 1 | S. cerevisiae deletion strains, locus YKL009W, strain mrt4, stronger effect = lower value 1.03 | S. cerevisiae deletion strains, locus YKL068W, stronger effect = lower value 1.01 | S. cerevisiae deletion strains, locus YKL085W, strain MDH1 (second series), stronger effect = lower value 1 | S. cerevisiae deletion strains, locus YKL085W, strain MDH1, stronger effect = lower value 1 | S. cerevisiae deletion strains, locus YKL160W, strain elf1, stronger effect = lower value 1.02 | S. cerevisiae deletion strains, locus YKL190W, strain CNB1, stronger effect = lower value 0.989 | S. cerevisiae deletion strains, locus YKR001C, strain vps1, stronger effect = lower value 1.02 | S. cerevisiae deletion strains, locus YKR026C, strain gcn3, stronger effect = lower value 1.01 | S. cerevisiae deletion strains, locus YKR091W, strain srl3, stronger effect = lower value 1.02 | S. cerevisiae deletion strains, locus YLL001W, strain dnm1, stronger effect = lower value 1.01 | S. cerevisiae deletion strains, locus YLL026W, stronger effect = lower value 1 | S. cerevisiae deletion strains, locus YLL041C, strain sdh2, stronger effect = lower value 1.01 | S. cerevisiae deletion strains, locus YLR027C, strain aat2, stronger effect = lower value 1.01 | S. cerevisiae deletion strains, locus YLR039C, strain RIC1, stronger effect = lower value 1.04 | S. cerevisiae deletion strains, locus YLR058C, strain SHM2, stronger effect = lower value 1.02 | S. cerevisiae deletion strains, locus YLR102C, strain apc9, stronger effect = lower value 1.02 | S. cerevisiae deletion strains, locus YLR221C, strain rsa3, stronger effect = lower value 1.02 | S. cerevisiae deletion strains, locus YLR258W, strain gsy2, stronger effect = lower value 1.03 | S. cerevisiae deletion strains, locus YLR262C, strain YPT6 (second series), stronger effect = lower value 1.01 | S. cerevisiae deletion strains, locus YLR262C, strain YPT6, stronger effect = lower value 1.12 | S. cerevisiae deletion strains, locus YLR268W, strain sec22, stronger effect = lower value 1.04 | S. cerevisiae deletion strains, locus YLR320W, strain mms22, stronger effect = lower value 1.02 | S. cerevisiae deletion strains, locus YLR330W, strain CHS5, stronger effect = lower value 1 | S. cerevisiae deletion strains, locus YLR342W, strain FKS1 (second series), stronger effect = lower value 0.993 | S. cerevisiae deletion strains, locus YLR342W, strain FKS1, stronger effect = lower value 1.02 | S. cerevisiae deletion strains, locus YLR357W, strain rsc2, stronger effect = lower value 0.995 | S. cerevisiae deletion strains, locus YLR370C, strain arc18, stronger effect = lower value 1.02 | S. cerevisiae deletion strains, locus YLR371W, strain rom2, stronger effect = lower value 1.02 | S. cerevisiae deletion strains, locus YLR384C, strain iki3, stronger effect = lower value 1.02 | S. cerevisiae deletion strains, locus YLR418C, strain cdc73, stronger effect = lower value 1.02 | S. cerevisiae deletion strains, locus YML016C, strain PPZ1, stronger effect = lower value 1.01 | S. cerevisiae deletion strains, locus YML032C, strain rad52, stronger effect = lower value 1.01 | S. cerevisiae deletion strains, locus YML120C, strain ndi1, stronger effect = lower value 1.01 | S. cerevisiae deletion strains, locus YML124C, strain tub3, stronger effect = lower value 1.01 | S. cerevisiae deletion strains, locus YMR058W, strain fet3, stronger effect = lower value 1.01 | S. cerevisiae deletion strains, locus YMR078C, strain ctf18, stronger effect = lower value 1.03 | S. cerevisiae deletion strains, locus YMR125W, strain sto1, stronger effect = lower value 1.01 | S. cerevisiae deletion strains, locus YMR129W, stronger effect = lower value 1.01 | S. cerevisiae deletion strains, locus YMR205C, strain PFK2, stronger effect = lower value 1.02 | S. cerevisiae deletion strains, locus YMR223W, strain ubp8, stronger effect = lower value 1.02 | S. cerevisiae deletion strains, locus YMR231W, strain pep5, stronger effect = lower value 1 | S. cerevisiae deletion strains, locus YMR307W, strain GAS1, stronger effect = lower value 1.01 | S. cerevisiae deletion strains, locus YNL067W, strain RPL9B, stronger effect = lower value 1.03 | S. cerevisiae deletion strains, locus YNL071W, strain lat1, stronger effect = lower value 1.02 | S. cerevisiae deletion strains, locus YNL128W, strain TEP1, stronger effect = lower value 1.03 | S. cerevisiae deletion strains, locus YNL153C, strain GIM3, stronger effect = lower value 1.01 | S. cerevisiae deletion strains, locus YNL209W, strain ssb2, stronger effect = lower value 1.01 | S. cerevisiae deletion strains, locus YNL233W, strain BNI4, stronger effect = lower value 1.03 | S. cerevisiae deletion strains, locus YNL248C, strain rpa49, stronger effect = lower value 0.998 | S. cerevisiae deletion strains, locus YNL250W, strain rad50, stronger effect = lower value 1.05 | S. cerevisiae deletion strains, locus YNL271C, strain bni1, stronger effect = lower value 1.03 | S. cerevisiae deletion strains, locus YNL298W, strain CLA4, stronger effect = lower value 1.01 | S. cerevisiae deletion strains, locus YNL307C, strain MCK1, stronger effect = lower value 1.04 | S. cerevisiae deletion strains, locus YNL322C, strain KRE1 (second series), stronger effect = lower value 1 | S. cerevisiae deletion strains, locus YNL322C, strain KRE1, stronger effect = lower value 1 | S. cerevisiae deletion strains, locus YNR049C, strain mso1, stronger effect = lower value 1.03 | S. cerevisiae deletion strains, locus YNR052C, strain pop2, stronger effect = lower value 1.02 | S. cerevisiae deletion strains, locus YOL012C, strain htz1 1.55 | S. cerevisiae deletion strains, locus YOL147C, strain pex11, stronger effect = lower value 1.02 | S. cerevisiae deletion strains, locus YOR001W, strain rrp6, stronger effect = lower value 1.02 | S. cerevisiae deletion strains, locus YOR061W, strain CKA2, stronger effect = lower value 1.01 | S. cerevisiae deletion strains, locus YOR069W, strain VPS5, stronger effect = lower value 1.01 | S. cerevisiae deletion strains, locus YOR070C, strain gyp1, stronger effect = lower value 1.03 | S. cerevisiae deletion strains, locus YOR080W, strain dia2, stronger effect = lower value 1 | S. cerevisiae deletion strains, locus YOR083W, strain WHI5, stronger effect = lower value 1.02 | S. cerevisiae deletion strains, locus YOR106W, strain vam3, stronger effect = lower value 1.02 | S. cerevisiae deletion strains, locus YOR136W, strain idh2, stronger effect = lower value 1.03 | S. cerevisiae deletion strains, locus YOR144C, strain elg1, stronger effect = lower value 1 | S. cerevisiae deletion strains, locus YOR184W, strain ser1, stronger effect = lower value 1.01 | S. cerevisiae deletion strains, locus YOR265W, strain rbl2, stronger effect = lower value 1 | S. cerevisiae deletion strains, locus YOR270C, strain vph1, stronger effect = lower value 1.05 | S. cerevisiae deletion strains, locus YOR290C, strain snf2, stronger effect = lower value 1.01 | S. cerevisiae deletion strains, locus YOR316C, strain cot1, stronger effect = lower value 1.02 | S. cerevisiae deletion strains, locus YPL051W, strain arl3, stronger effect = lower value 1 | S. cerevisiae deletion strains, locus YPL055C, strain LGE1, stronger effect = lower value 1.03 | S. cerevisiae deletion strains, locus YPL078C, strain atp4, stronger effect = lower value 1.01 | S. cerevisiae deletion strains, locus YPL106C, strain sse1, stronger effect = lower value 0.997 | S. cerevisiae deletion strains, locus YPL240C, strain hsp82, stronger effect = lower value 0.998 | S. cerevisiae deletion strains, locus YPR119W, strain clb2, stronger effect = lower value 1.02 | S. cerevisiae deletion strains, locus YPR141C, strain kar3, stronger effect = lower value 1.02 | S. cerevisiae deletion strains, locus YPR163C, strain tif3, stronger effect = lower value 1.02 | S. cerevisiae deletion strains, locus YPR167C, strain met16, stronger effect = lower value 1.02 | S. cerevisiae deletion strains, strain wtn01, stronger effect = lower value 1.02 | S. cerevisiae strains, strain wild type, stronger effect = lower value 1.01
